Values joined by “and” are separate entries in the source; they are usually repeats but may differ in a detail not shown here. Equal values may be shown once. In all, about 5,500 compounds went through this assay and about 2,000 (36%) were called active. Roughly 18% stayed inconclusive and do not appear here. No stated cut-off is given here; in the data, active means normalized growth mostly below about 0.91 (no sharp cut-off); inconclusive means no clear call, values can overlap the other calls; inactive means mostly above about 0.92. This is one part of the list.
Experiment: chemical genetic growth profiling, strain panel (AID 1159580);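 further: tested at 20 µM; growth read once vehicle control cultures reached saturation at 30 °C; 1 = growth at the plate median or of vehicle wells; lower values mean less growth of the strain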
Details: S. cerevisiae deletion strains, growth OD

Measured: normalized growth

CC1(C)CC2C1CCC1(C)OC2(C)CCC1O (stereo not given)
inactive: locus YAL021C, strain ccr4, hits give low values 1.02 | locus YAL026C, strain drs2, hits give low values 1.05 | locus YAL030W, strain snc1, hits give low values 1.03 | locus YBL061C, strain skt5, hits give low values 1.03 | locus YBR009C, strain hhf1, hits give low values 1.03 | locus YBR021W, strain FUR4, hits give low values 1.03 | locus YBR023C, strain chs3, hits give low values 1.03 | locus YBR171W, strain sec66, hits give low values 1.03 | locus YBR229C, strain ROT2, hits give low values 1.02 | locus YBR231C, strain swc5, hits give low values 1.02 | locus YBR279W, strain paf1, hits give low values 1.02 | locus YCL011C, strain gbp2, hits give low values 1.02 | locus YCL016C, strain dcc1, hits give low values 1.01 | locus YCL029C, strain bik1, hits give low values 1.01 | locus YCL061C, strain MRC1, hits give low values 1.03 | locus YCL069W, strain vba3, hits give low values 1.03 | locus YCR088W, strain abp1, hits give low values 1.02 | locus YDL005C, strain med2, hits give low values 1.03 | locus YDL035C, strain GPR1, hits give low values 0.989 | locus YDL040C, strain nat1, hits give low values 1.01 | locus YDL074C, strain BRE1, hits give low values 1.02 | locus YDL101C, strain DUN1, hits give low values 1.03 | locus YDL185W, strain tfp1, hits give low values 1.01 | locus YDL192W, strain arf1, hits give low values 1 | locus YDR001C, strain nth1, hits give low values 1.02 | locus YDR069C, strain doa4, hits give low values 1.02 | locus YDR101C, strain arx1, hits give low values 0.993 | locus YDR137W, strain rgp1, hits give low values 1.03 | locus YDR159W, strain sac3, hits give low values 1.03 | locus YDR162C, strain NBP2, hits give low values 1.02 | locus YDR195W, strain ref2 1.02 | locus YDR297W, strain sur2, hits give low values 1.04 | locus YDR318W, strain mcm21, hits give low values 0.994 | locus YDR334W, strain swr1, hits give low values 1.03 | locus YDR335W, strain msn5, hits give low values 1.02 | locus YDR388W, hits give low values 1.01 | locus YDR392W, strain spt3, hits give low values 0.958 | locus YDR502C, strain sam2, hits give low values 1.03 | locus YEL003W, strain gim4, hits give low values 1.02 | locus YEL037C, strain rad23, hits give low values 1.02 | locus YEL061C, strain CIN8 (second series), hits give low values 1.02 | locus YER015W, strain faa2, hits give low values 1.04 | locus YER016W, strain bim1, hits give low values 1.02 | locus YER110C, hits give low values 1.01 | locus YER111C, strain swi4, hits give low values 1.02 | locus YER155C, strain BEM2 (second series), hits give low values 1.04 | locus YER155C, strain BEM2, hits give low values 0.996 | locus YER167W, strain BCK2, hits give low values 1 | locus YFR010W, strain ubp6, hits give low values 1.04 | locus YGL078C, strain dbp3, hits give low values 1.03 | locus YGL086W, strain mad1, hits give low values 1.02 | locus YGL167C, strain pmr1, hits give low values 1.03 | locus YGL173C, strain kem1, hits give low values 1.04 | locus YGL227W, strain vid30, hits give low values 1.01 | locus YGL240W, strain doc1, hits give low values 1.03 | locus YGL248W, strain PDE1, hits give low values 1.07 | locus YGL253W, strain hxk2, hits give low values 1.04 | locus YGR135W, strain pre9, hits give low values 1.08 | locus YGR229C, strain SMI1, hits give low values 0.978 | locus YGR252W, strain gcn5, hits give low values 1.11 | locus YHR013C, strain ard1, hits give low values 1.06 | locus YHR027C, strain rpn1, hits give low values 1.05 | locus YHR030C, strain SLT2, hits give low values 0.992 and 1.02 | locus YHR079C, strain IRE1 (second series), hits give low values 1.01 | locus YHR079C, strain IRE1, hits give low values 1.02 | locus YHR094C, strain hxt1, hits give low values 1.02 | locus YHR129C, strain ARP1, hits give low values 1.01 | locus YHR142W, strain chs7, hits give low values 1.02 | locus YHR200W, strain rpn10, hits give low values 1.03 | locus YIL066C, strain RNR3, hits give low values 1.01 | locus YIL073C, strain SPO22, hits give low values 1.02 | locus YIL125W, strain kgd1, hits give low values 0.999 | locus YIR030C, strain dcg1, hits give low values 1 | locus YJL092W, strain hpr5, hits give low values 1.03 | locus YJL095W, strain BCK1 (second series), hits give low values 1.03 | locus YJL095W, strain BCK1, hits give low values 1.09 and 1.03 | locus YJL115W, strain asf1, hits give low values 1.03 | locus YJL129C, strain trk1, hits give low values 1.05 | locus YJL134W, strain LCB3, hits give low values 1 | locus YJL154C, strain vps35, hits give low values 1.03 | locus YJL164C, strain tpk1, hits give low values 1.01 | locus YJL166W, strain qcr8, hits give low values 1.03 | locus YJL168C, strain set2, hits give low values 1.01 | locus YJL187C, strain SWE1 (second series), hits give low values 1.05 | locus YJR043C, strain POL32, hits give low values 0.976 | locus YJR066W, strain TOR1, hits give low values 0.959 | locus YJR075W, strain HOC1, hits give low values 1.01 | locus YKL009W, strain mrt4, hits give low values 0.984 | locus YKL068W, hits give low values 1 | locus YKL085W, strain MDH1 (second series), hits give low values 0.978 | locus YKL085W, strain MDH1, hits give low values 0.978 | locus YKL160W, strain elf1, hits give low values 1 | locus YKL190W, strain CNB1, hits give low values 1 | locus YKR001C, strain vps1, hits give low values 1.03 | locus YKR026C, strain gcn3, hits give low values 1.03 | locus YKR091W, strain srl3, hits give low values 1.01 | locus YLL001W, strain dnm1, hits give low values 0.991 | locus YLL026W, hits give low values 1.02 | locus YLL041C, strain sdh2, hits give low values 1.02 | locus YLR027C, strain aat2, hits give low values 1.02 | locus YLR039C, strain RIC1, hits give low values 1.05 | locus YLR058C, strain SHM2, hits give low values 1.03 | locus YLR102C, strain apc9, hits give low values 1 | locus YLR113W, strain HOG1, hits give low values 1.03 | locus YLR221C, strain rsa3, hits give low values 1.04 | locus YLR258W, strain gsy2, hits give low values 1.01 | locus YLR262C, strain YPT6 (second series), hits give low values 1.03 | locus YLR268W, strain sec22, hits give low values 0.981 | locus YLR320W, strain mms22, hits give low values 1.04 | locus YLR330W, strain CHS5, hits give low values 1 | locus YLR342W, strain FKS1 (second series), hits give low values 0.993 | locus YLR342W, strain FKS1, hits give low values 1.03 | locus YLR357W, strain rsc2, hits give low values 1.04 | locus YLR370C, strain arc18, hits give low values 1.02 | locus YLR371W, strain rom2, hits give low values 1.02 | locus YLR384C, strain iki3, hits give low values 1.02 | locus YLR418C, strain cdc73, hits give low values 1.08 | locus YML016C, strain PPZ1, hits give low values 1.01 | locus YML032C, strain rad52, hits give low values 1.02 | locus YML120C, strain ndi1, hits give low values 1.01 | locus YML124C, strain tub3, hits give low values 1.01 | locus YMR058W, strain fet3, hits give low values 1.04 | locus YMR078C, strain ctf18, hits give low values 1.02 | locus YMR125W, strain sto1, hits give low values 1.05 | locus YMR129W, hits give low values 1.01 | locus YMR205C, strain PFK2, hits give low values 1.04 | locus YMR223W, strain ubp8, hits give low values 1.01 | locus YMR231W, strain pep5, hits give low values 1.02 | locus YMR263W, strain SAP30, hits give low values 1.02 | locus YMR307W, strain GAS1, hits give low values 1.03 | locus YNL067W, strain RPL9B, hits give low values 1.04 | locus YNL071W, strain lat1, hits give low values 1.02 | locus YNL183C, strain NPR1, hits give low values 0.969 | locus YNL209W, strain ssb2, hits give low values 1.02 | locus YNL233W, strain BNI4, hits give low values 1.07 | locus YNL248C, strain rpa49, hits give low values 1.03 | locus YNL250W, strain rad50, hits give low values 1.04 | locus YNL271C, strain bni1, hits give low values 1.01 | locus YNL298W, strain CLA4, hits give low values 1.01 | locus YNL307C, strain MCK1, hits give low values 1.02 | locus YNL322C, strain KRE1 (second series), hits give low values 1.02 | locus YNR049C, strain mso1, hits give low values 1.06 | locus YNR052C, strain pop2, hits give low values 1.03 | locus YOL012C, strain htz1 1.1 | locus YOL147C, strain pex11, hits give low values 1.02 | locus YOR001W, strain rrp6, hits give low values 1.03 | locus YOR061W, strain CKA2, hits give low values 0.999 | locus YOR069W, strain VPS5, hits give low values 1 | locus YOR070C, strain gyp1, hits give low values 1.02 | locus YOR080W, strain dia2, hits give low values 1.05 | locus YOR083W, strain WHI5, hits give low values 1 | locus YOR106W, strain vam3, hits give low values 1 | locus YOR136W, strain idh2, hits give low values 1.02 | locus YOR144C, strain elg1, hits give low values 1 | locus YOR184W, strain ser1, hits give low values 0.981 | locus YOR231W, strain MKK1, hits give low values 1.02 | locus YOR265W, strain rbl2, hits give low values 1.03 | locus YOR270C, strain vph1, hits give low values 1.07 | locus YOR290C, strain snf2, hits give low values 1.01 | locus YOR316C, strain cot1, hits give low values 1.02 | locus YPL051W, strain arl3, hits give low values 1 | locus YPL078C, strain atp4, hits give low values 1.01 | locus YPL106C, strain sse1, hits give low values 1.04 | locus YPL240C, strain hsp82, hits give low values 1.02 | locus YPL256C, strain CLN2, hits give low values 1.03 | locus YPR119W, strain clb2, hits give low values 1 | locus YPR141C, strain kar3, hits give low values 0.987 | locus YPR163C, strain tif3, hits give low values 1.02 | locus YPR167C, strain met16, hits give low values 1.01 | strain wtn01, hits give low values 1
